We go through 40 molecules from PubChem BioAssay (NCATS).

Values without a mark were called inactive. No rule for the calls is given here. Where only a bound is given, the exact number is not on record here.
Potency is read from the fitted curve at half-maximal effect.

The subject of this assay is HIV-1 nucleocapsid protein NCp7 (binding to TG oligonucleotide). Put plainly: HIV Nucleocapsid (AID 346).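 Also: potency is for inhibitors that block NC binding and lower polarization.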 The settings on record: HIV-1 NC / fluorescein-TGTGTGTG probe, fluorescence polarization. The essentials:
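10 nM TG4xF probe with 100 nM nucleocapsid protein in high-salt Hepes pH 7.5 (250mM NaCl) containing 1uM ZnCl2 and reducing agents. Compound inhibition of binding was read as fluorescein polarization after 1 hr at room temperature.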
Consider `CN1CCN(c2ncc3nc(-c4cccs4)c(=O)n(Cc4ccc(F)cc4)c3n2)CC1`, for which the Potency is over 4 µM.
Under `CC(C)CN1CCC2(CC1)CCN(C(=O)c1ccco1)CC2` stands over 20 µM; under `COc1ccccc1CNc1ncncc1-c1ccccc1OC`, over 20 µM.
Under `COc1ccc(-c2nc3cnc(Nc4cccc(OC)c4)nc3n(CCC#N)c2=O)cc1` stands over 20 µM; under `CN(C)C(=O)c1ccc(-c2ccc3ncnc(N(C)Cc4ccco4)c3c2)cc1`, over 20 µM; under `O=C(c1cccc(F)c1)N1CCC2(CCCN(c3ccccc3)C2)CC1`, over 20 µM.
The value for `N#CCCn1c(=O)c(-c2cccs2)nc2cnc(N3CCNCC3)nc21` was 16.4 µM; that for `COc1ccc(-c2nc3cnc(OC)nc3n(-c3ccccc3)c2=O)cc1` was over 20 µM; that for `O=C(Nc1cccc(F)c1)N1CC[C@@]2(CCCN(C(=O)c3ccncc3)C2)C1` was over 20 µM.
As to `CN(C)c1ncnc2ccc(-c3cccc(C#N)c3)cc12`, the Potency is over 20 µM.
With `c1csc(CNc2ncncc2-c2ccc3c(c2)OCO3)c1`, the Potency is over 20 µM.
Under `COc1cccc(-c2cncnc2-n2ccnc2)c1` stands over 20 µM.
The value for `Cc1noc(C)c1-c1nccc(N(C)C)n1` was over 20 µM; that for `N#CCCn1c(=O)c(-c2ccc(F)cc2)nc2cnc(Oc3ccccc3)nc21` was over 20 µM.
The value for `CN(C)Cc1ccccc1-c1nc(N(C)Cc2ccco2)c2ccccc2n1` was over 20 µM; that for `COc1ccccc1CNc1cc(-c2ccccc2CN(C)C)ncn1` was over 20 µM.
In the case of `COc1cccc(Cn2c(=O)c(CCc3ccccc3)nc3cnc(N4CCNCC4)nc32)c1`, the Potency is over 20 µM.
Under `O=C(c1ccco1)N1CCC2(CCCN(c3ccccn3)C2)CC1` stands over 20 µM; under `O=C(c1ccncc1)N1CCC[C@@]2(CCN(c3ccncc3)C2)C1`, over 20 µM; under `CC(=O)N1CCC2(CC1)CN(Cc1ccccc1)C2`, over 20 µM.
The value for `COc1ncc2nc(C)c(=O)n(C)c2n1` was over 20 µM; that for `COCCn1c(=O)c(CCc2ccccc2)nc2cncnc21` was over 20 µM.
For `O=C(c1cccc(F)c1)N1CCC2(CC1)CN(C(c1ccccc1)c1ccccc1)C2`, the Potency is over 20 µM.
Under `O=C(Nc1ccccc1)N1CC[C@@]2(CCCN(C(=O)c3cccc(F)c3)C2)C1` stands over 20 µM; under `COc1cccc(-c2ccc3ncnc(NC4CC4)c3c2)c1`, over 20 µM.
Under `COc1cccc(-c2nccc(NCc3cnc(C)cn3)n2)c1` stands over 20 µM; under `COc1ncc2nc(CCc3ccccc3)c(=O)n(Cc3ccc(F)cc3)c2n1`, over 20 µM; under `COc1cccc(Cn2c(=O)cnc3cnc(Oc4ccccc4)nc32)c1`, over 4 µM.
Under `N#Cc1ccccc1-c1ccc2ncnc(NCc3ccccc3)c2c1` stands over 20 µM.
As for `COc1cccc(-c2cc(NCc3cccs3)ncn2)c1`, the Potency was over 20 µM.
Under `Cc1cccc(CNc2ncnc3ccc(-c4ccoc4)cc23)c1` stands over 20 µM; under `COc1ccc(C(=O)N2CCC3(CCN(C(=O)Nc4cccc(F)c4)CC3)CC2)cc1`, over 20 µM; under `CCNc1ncc2nc(-c3ccc(OC)cc3)c(=O)n(CCC#N)c2n1`, over 20 µM.
The value for `COCCn1c(=O)c(-c2ccc(OC)cc2)nc2cnc(N3CCN(C)CC3)nc21` was over 20 µM; that for `Cc1ccccc1-c1cncnc1NC1CCNCC1` was over 20 µM.
Consider `COc1cccc(Cn2c(=O)cnc3cnc(N4CCOCC4)nc32)c1`, for which the Potency is over 20 µM.
The value for `O=C(Oc1ccccc1)N1CCC[C@@]2(CCN(c3ccccn3)C2)C1` was over 20 µM.
Regarding `CN(C)c1ncc2nc(-c3cc(F)cc(F)c3)c(=O)n(C[C@H]3CCCO3)c2n1`, the Potency is over 20 µM.
Take `O=C(Nc1cccc(F)c1)N1CCC2(CC1)CCN(C(=O)c1csnn1)CC2`: the Potency is over 20 µM.
The value for `N#Cc1ccc(CN2CCC3(CC2)CCN(C(=O)c2csnn2)CC3)cc1` was over 20 µM.
